# Source: PubChem
# Hsp90 inh – tumor Hsp90 inhibitors, primary screen, cell lysate, fluorescence polarization, NCI-N417 lysate. Heat shock protein HSP 90-alpha (Homo sapiens), P07900. inhibition, % at 30 µM. 64,000 tested, 0.35% active. Cy3B-geldanamycin FP displacement;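 active = inhibition above 50%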;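 also: 0% = tracer plus lysate wells and 100% = tracer alone without lysate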
# WNV NS2B-NS3 inh – inhibitors of WNV NS2B-NS3 protease, primary screen, biochemical, fluorogenic substrate; AID 577, 2007; Genome polyprotein (West Nile virus), P06935; z-score (test concentration not listed); fluorogenic substrate Ex360/Em465; hits give low values; 65,000 tested, 0.18% active; in the data active = z-score below about -3
# Cdc25B inh – inhibitors of Cdc25B phosphatase catalytic domain, primary screen, biochemical, OMFP fluorescence; 65,000 tested, 0.1% active; inhibition, %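 (compounds tested at 10 µM final in the well)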; M-phase inducer phosphatase 2 (Homo sapiens), P30305; recombinant Cdc25B, OMFP fluorescence Ex485/Em525; in the data active = inhibition above about 50%
# Target sequence (P30305 whole entry, looked up, the tested form may be a part): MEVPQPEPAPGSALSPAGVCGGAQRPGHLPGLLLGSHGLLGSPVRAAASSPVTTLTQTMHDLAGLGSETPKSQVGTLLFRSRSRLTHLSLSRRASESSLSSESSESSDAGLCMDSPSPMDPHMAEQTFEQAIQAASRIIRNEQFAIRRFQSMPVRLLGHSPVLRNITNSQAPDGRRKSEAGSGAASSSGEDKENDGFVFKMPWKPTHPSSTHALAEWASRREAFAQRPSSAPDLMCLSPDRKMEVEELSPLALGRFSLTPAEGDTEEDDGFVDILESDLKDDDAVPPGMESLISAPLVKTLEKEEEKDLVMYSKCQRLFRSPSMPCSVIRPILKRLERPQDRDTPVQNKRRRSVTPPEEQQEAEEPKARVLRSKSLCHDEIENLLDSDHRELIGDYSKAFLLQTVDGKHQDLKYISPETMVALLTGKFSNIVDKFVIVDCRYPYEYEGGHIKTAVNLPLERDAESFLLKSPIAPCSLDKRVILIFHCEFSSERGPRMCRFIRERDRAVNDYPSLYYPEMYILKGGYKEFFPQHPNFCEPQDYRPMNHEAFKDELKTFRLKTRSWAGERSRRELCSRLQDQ
# MKP-1 inh – MKP-1 phosphatase inhibitors, primary screen, biochemical, in vitro | 65,000 tested, 0.15% active | AID 374, 2006 | Dual specificity protein phosphatase 1 (Homo sapiens), P28562 | recombinant MKP-1, OMFP hydrolysis fluorescence | inhibition, %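 (compounds tested at a single concentration somewhere between 10 and 100 µM)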;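 active = inhibition above about 50%, limit read from the data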;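 also: 0% = DMSO max control wells and 100% = wells with enzyme stopped by NaOH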
# SK-BR-3 tox 24h – SK-BR-3 proliferation inhibitors, primary screen, cell-based, human, 24 h; SK-BR-3 viability, CellTiter-Glo ATP luminescence; hits give low values; viability, % at 10 µM; 41,000 tested, 0.47% active; AID 847, 2007;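 active = viability at or below the median of all test compounds minus 3 SD, in both replicates if run twice, cut at about 45% in these data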;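 also: 100% = median untreated cell wells and 0% = median positive control drug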
# An asterisk follows results filed as active; nt = no result given; ! = a repeat was not active. Compounds with a hit are over-represented: about 1% of the library has one in this group of screens.
SMILES,Hsp90 inh,WNV NS2B-NS3 inh,Cdc25B inh,MKP-1 inh,SK-BR-3 tox 24h
NC(=O)CSc1nnc2n(-c3ccccc3)c(=O)c3c4c(sc3n12)CCCCC4,0,-0.85,15,6,32*
CN1C(=O)N2CN(C3CCCCC3)CN3C(=O)N(C)C1C23 (stereo not given),nt,2.5,-3,2,103
O=C1NCC(O)=C1C=NCCCO,-5,0.88,-3,10,31*
CCc1nnc(NC(=O)c2ccncc2)s1,-1,-1,4,-10,75
N#C/C(=C\c1ccc(O)c(O)c1)C(=O)NCCc1ccccc1,83*,nt,nt,nt,nt
CCOc1ccc(NC(=O)N(C2CCCCC2)C2CCN(C(C)=O)CC2)cc1,-4,1.9,64*,2,nt
O=C(Nc1ccc(Cl)cc1)N(Cc1cccnc1)Cc1ccco1,1,-1.2,-3,9,nt
N#C/C(=C(/O)CSc1nnc(Cc2cccs2)n1C1CCCCC1)c1nc2ccccc2[nH]1,nt,1.2,0,52*,86
COc1ccc(Nc2ccc3c(c2)=NC2(CCCCC2)[N+]=3[O-])cc1,nt,1.3,13,17,3.2*
CCN(CC)c1ccc2cc(NC(=O)CCC(=O)O)c(=O)oc2c1,0,0.73,-3,15,43*
O=C(CNC(=O)Cn1ccc2ccccc2c1=O)NCCCN1CCCCCC1,nt,0.19,-3,4,85
Cc1nn2c3c(cnc2c1-c1ccccc1)C(=O)CC(C)C3 (stereo not given),2,-0.82,3,3,85
COc1nc(OC/C(N)=N/O)nc(N2CCOCC2)n1,0,-0.78,66*,-11,80
Nc1ncnc2c1ncn2[C@@H]1O[C@H](C(=O)NC2CC2)[C@H](O)C1O (stereo not given in full),1,nt,nt,nt,nt
COc1ccc(CN=CC2=C(O)CNC2=O)cc1OC,-2,-0.96,-9,11,92
CN1CCc2c(n(CC(O)CN3C(=O)c4ccccc4S3(=O)=O)c3ccccc23)C1=O (stereo not given),-5,-0.7,-22,-5,112
CCN1CCN(C(c2cccs2)C(C)NS(=O)(=O)c2ccc(Br)cc2)CC1 (stereo not given),-1,1.5,-5,27,nt
COc1ccc(Oc2c(OC)cc(NCCCCCNC(C)C)c3ncccc23)cc1,16,nt,nt,nt,nt
CCN(CC)C(C)C(=O)N1c2ccccc2Sc2ccccc21 (stereo not given),3,nt,nt,nt,nt
Cc1ccccc1N1C(=O)CC(Sc2nnc(-c3ccccc3)o2)C1=O (stereo not given),25,-0.43,6,-24,4.5*
CC(=O)Nc1ccc(S(=O)(=O)N2CCN(c3nc(NC4CCCC4)c4ccccc4n3)CC2)cc1,-3,-0.11,2,18,41*
O=S(=O)(NC1CCc2ccccc21)c1ccc(S(=O)(=O)N2CCCC2)cc1 (stereo not given),92*,0.97,2,-13,80
COCCn1c(=O)[nH]c2cc(C(=O)NCCN3CCN(c4cccc(Cl)c4)CC3)ccc2c1=O,nt,nt,nt,nt,80
COc1ccccc1-c1nnc(SC/C(O)=C(\C#N)c2nc3ccccc3[nH]2)n1C1CCCCC1,-4,2.6,26,38,nt
OCCN(CCO)c1nc(N2CCCCC2)c2nc(N(CCO)CCO)nc(N3CCCCC3)c2n1,61*,0.44,-11,6,123
SMILES,Hsp90 inh,WNV NS2B-NS3 inh,Cdc25B inh,MKP-1 inh,SK-BR-3 tox 24h
O=C(NCc1ccc(F)cc1)C1CC(=O)N(CCc2ccccc2)C1 (stereo not given),1,-1.1,5,5,98
CC(=O)Oc1cccc2c1C(=O)c1c(OC(C)=O)cc(C(=O)O)cc1C2=O,102*,-0.21,-19,-5,82
Cn1c(C(=O)O)c(CC(=O)Nc2ccccc2F)c2ccccc21,-2,1.2,-6,13,30*
CC1CCCCC1NC(=O)c1cn(C)c2ccc(S(=O)(=O)N3CCCC3)cc2c1=O (stereo not given),1,-0.26,10,30,43*
Oc1ccc(C=Nc2ccc3ncccc3c2)c(O)c1,76*,0.2,4,9,93
COc1ccc(S(=O)(=O)Nc2ccccn2)cc1OC,-1,1.1,-5,20,89
Cc1cccc(C2CN(C)CCc3c2cc(O)c(O)c3Cl)c1 (stereo not given),69*,nt,nt,nt,nt
Cc1cc2ccccc2c(=O)n1CC(=O)N1CCN(c2cccc(Cl)c2)CC1,3,2.6,-11,13,29*
COC(=O)c1cc(NC(=O)c2c(Cl)nc3sccn23)cc(C(=O)OC)c1,1,-1.1,4,3,26*
COc1ccc(CN2CC(C(=O)NCCCN3CCCCCC3)CC2=O)cc1 (stereo not given),-2,-0.91,-26,4,99
CC1(C)CCC2=C(O1)c1ccccc1C(=O)C2=O,89*,nt,nt,nt,nt
CNCCCN1c2ccccc2CCc2ccccc21,-5,-6.7*!,-2,-10,76
CC(C)NCC(O)Cn1c2c(c3ccccc31)CCc1c-2cnn1-c1ccccc1 (stereo not given),-3,-0.71,-9,-39,2.2*
Oc1c(CN2CCc3ccccc3C2)cc(Cl)c2cccnc12,0,2.7,-10,3,nt
CCOC(=O)C12CC1/C(=N/O)c1ccccc1O2 (stereo not given),1,nt,nt,nt,nt
Cc1cc(NC(=O)c2oc3ccccc3c2C)ccc1-n1cnnn1,-1,-5.5*,-5,23,65
Cc1cccc(C)c1NC(=O)CSc1nnc(-c2ccncc2)n1Cc1ccco1,-9,2,6,-3,90
CCN1c2ccccc2NC2N=C(OC)C(c3ccccc3)C21 (stereo not given),-3,-0.39,-10,2,36*
COC(=O)c1cccc(CSc2nnc(-c3ccco3)n2-c2ccccc2)c1,-5,1.6,-14,-32,35*
CC(C)c1cc(Nc2cccc(O)c2)cc(C(C)C)c1O,72*,1,8,23,nt
CSc1nnc(-c2cnccn2)n1CCCN1CCCC1=O,1,0.52,-10,13,107
COc1cc(NC(C)CCCN)c2ncccc2c1Oc1ccc(Cl)cc1 (stereo not given),-5,nt,nt,nt,nt
CCCn1c(SCC(=O)NCc2ccco2)nc2c1c(=O)n(C)c(=O)n2C,-2,-0.46,3,-10,86
Nc1nc(Nc2ccccc2)nc2c1ncn2[C@@H]1O[C@H](CO)[C@H](O)C1O (stereo not given in full),0,nt,nt,nt,nt
O=C(CSc1nnc(-c2ccncc2)n1-c1ccc(Cl)cc1)N1CCOCC1,-1,-0.46,2,16,86
CCC1C(=O)N=C(SCC(=O)Nc2ccc(C(=O)OC)cc2)NC1=O (stereo not given),4,-0.17,-10,28,44*
O=C(NC1CC2CCCC(C1)N2CC(=O)N1CCCc2ccccc21)C1CCCCC1 (stereo not given),2,0.13,-5,4,90
C=CCN1CCc2c(cc(O)c(O)c2Cl)C(c2ccccc2)C1 (stereo not given),76*,nt,nt,nt,nt
